# Sampled rows, rich in hits. Any-hit rate of the full collection: about 2.4%.
# SENP8 block-1: blocks the human protease SENP8; purified SENP8, Z-RLRGG-aminoluciferin cleavage, luminescence; inhibition, % at 10 µM; actives 1.2% (n = 330,000); AID 2540; in the data active = inhibition above about 50%
# Target sequence (Q96LD8 whole entry, looked up): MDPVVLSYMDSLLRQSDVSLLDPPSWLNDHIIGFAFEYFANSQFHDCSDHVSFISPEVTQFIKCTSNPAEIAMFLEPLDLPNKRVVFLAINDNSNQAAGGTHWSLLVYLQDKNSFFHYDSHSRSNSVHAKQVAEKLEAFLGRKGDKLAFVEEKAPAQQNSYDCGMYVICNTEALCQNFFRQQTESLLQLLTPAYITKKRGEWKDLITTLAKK
# SENP8 block-2: SENP8 (human) protease inhibition. Q96LD8. inhibition, % at 20 µM. actives 0.64% (n = 360,000). recombinant SENP8, Nedd8 substrate fluorescence; in the data active = inhibition mostly above about 40%, no sharp cut-off; inactive = mostly below about 27%
# SENP6 block: blocks the human protease SENP6 | Q9GZR1 | Recombinant SENP6 catalytic domain, aminoluciferin luminescence | inhibition, % at 10 µM | actives 1.8% (n = 330,000);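 active = inhibition above about 50% at the single tested dose, limit read from the data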
# Platelet DG rel: modulates dense granule release in human platelets; actives 0.22% (n = 300,000); human platelet-rich plasma, SFLLRN dense granule ATP release, luminescence; inhibition, %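 (compounds screened at 7.5 µM in platelet-rich plasma)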;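 active = mean replicate score, as percent of positive control, at or above 50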
# SENP7 block: inhibitors of human SENP7 protease. Q9BQF6. recombinant SENP7, Z-RLRGG-aminoluciferin luminescence, 40 min. inhibition, % at 5 µM. actives 1.5% (n = 330,000);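 active = inhibition above about 50% at the single test dose, limit read from the data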
# Target sequence (Q9BQF6 706-1050 limits assumed): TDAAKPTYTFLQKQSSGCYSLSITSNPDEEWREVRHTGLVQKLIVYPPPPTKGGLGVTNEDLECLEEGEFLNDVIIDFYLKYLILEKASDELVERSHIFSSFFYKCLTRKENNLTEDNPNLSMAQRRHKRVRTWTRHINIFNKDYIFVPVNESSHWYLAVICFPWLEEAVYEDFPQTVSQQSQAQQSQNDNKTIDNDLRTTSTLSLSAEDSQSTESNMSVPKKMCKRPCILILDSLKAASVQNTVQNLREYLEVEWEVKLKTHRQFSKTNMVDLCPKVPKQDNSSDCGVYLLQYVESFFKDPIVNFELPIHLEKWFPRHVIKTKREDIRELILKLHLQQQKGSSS
# SENP8 conf: confirmation of human SENP8 protease inhibitors; inhibition, % at 12.5 µM; actives 40% (n = 6,200); Recombinant SENP8, Z-RLRGG-aminoluciferin luminescence, 60 min; shares compounds with SENP7 block;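 active = mean inhibition across replicates above about 50%, limit read from the data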
# SENP6 confirm: human SENP6 inhibition, confirmed; shares compounds with SENP7 block; recombinant SENP6, Z-RLRGG-aminoluciferin luminescence; inhibition, % at 12.5 µM; actives 58% (n = 6,200)
# SENP7 conf: human SENP7 inhibition, confirmed; shares compounds with SENP7 block; recombinant SENP7, Z-RLRGG-aminoluciferin luminescence, 40 min; inhibition, % at 12.5 µM; actives 69% (n = 6,200)
# Casp3 select: caspase-3 inhibition (SENP selectivity assay) | shares compounds with SENP7 block | purified caspase-3, Z-DEVD-aminoluciferin luminescence, 60 min | inhibition, % at 12.5 µM | actives 60% (n = 6,200) | AID 488918;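 active = mean inhibition above about 50%, limit read from the data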
# Luc interf: counter-screen for SENP inhibitors: luminescence interference | AID 488919 | Pre-incubated SENP8/Z-RLRGG-aminoluciferin, luciferase luminescence interference | actives 39% (n = 6,200) | inhibition, % at 12.5 µM | shares compounds with SENP7 block;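 active = mean inhibition above about 50% when retested at one dose, limit read from the data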
# Hits are given with their value; n = inactive; u = inconclusive; x = not tested or not shown.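 Rule for the calls, unless noted: active = mean inhibition above about 50% in the one-dose retest (limit read from the data); inactive = the rest.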
SMILES,SENP8 block-1,SENP8 block-2,SENP6 block,Platelet DG rel,SENP7 block,SENP8 conf,SENP6 confirm,SENP7 conf,Casp3 select,Luc interf
Nc1nc2cc(S(=O)(=O)N3CCOCC3)ccc2o1,n,n,n,x,n,x,x,x,x,x
C/C(=N\NC(=O)c1cccc(Cl)c1)C1C(=O)c2ccccc2C1=O,92,n,97,n,74,n,97,101,88,81
O=C(C[C@H]1C/C=C\CC[C@@H](Cc2ccc(F)cc2)C(=O)O[C@@H](c2ccccc2)CNC1=O)N[C@@H](CO)Cc1ccccc1,n,n,n,x,n,x,x,x,x,x
CCCCNc1c(-c2ccc(SC3CCCCC3)cc2)nc2ccccn12,63,n,83,n,n,n,n,n,n,n
COCc1c(C(=O)OCc2nc3ccsc3c(=O)[nH]2)oc2ccccc12,n,n,n,x,n,x,x,x,x,x
CCOC(=O)N1C(=O)NC(=O)C1c1ccc(Cl)cc1 (configuration not stated),x,n,x,x,x,x,x,x,x,x
CC(=O)N(C)C1=C(N2CCOCC2)C(=O)c2ccccc2C1=O,n,n,n,n,n,x,x,x,x,x
Cc1ccc(/C=N/NC(=O)c2ccco2)s1,n,n,n,n,n,x,x,x,x,x
Cc1nc(Cl)cc(N/N=C/c2ccc(O)cc2O)n1,93.1,n,97.1,n,94.5,91.9,92.3,100.3,92.2,91.6
Cc1cc(C)cc(Oc2nc3ccccn3c(=O)c2/C=C(\C#N)C(=O)NC2CCS(=O)(=O)C2)c1 (configuration not stated),n,n,n,n,n,x,x,x,x,x
O=C(CCN1C(=O)c2ccccc2S1(=O)=O)Nc1ccc(C(=O)O)cc1,n,n,n,n,n,x,x,x,x,x
CCOC(=O)c1[nH]c2ccc(C)cc2c1N,n,n,50,n,n,54,54,88,82,72
Cc1ccc2c(c1)nnn2C1CCN(CC(=O)Nc2ccc(F)cc2)CC1,n,n,n,n,n,x,x,x,x,x
O=[N+]([O-])c1ccc(-c2nc3ccc([N+](=O)[O-])cc3[nH]2)cc1,68,n,85,n,76,n,n,58,n,50
Oc1[nH]c2ccccc2c1C=Nc1ccc2c(c1)OCO2,76,n,86,n,n,67,88,99,83,n
O=C(Nc1ccc(Cl)cn1)c1ccccc1F,64,n,82,n,80,n,71,93,85,n
O=C(/C(N=Nc1cccc(C(F)(F)F)c1)=C(/O)c1cccs1)C(F)(F)F,n,n,n,n,n,x,x,x,x,x
C=CCN1C=C2C(=O)C(C)(OC(=O)c3cccs3)C(=O)C=C2C=C1CCCC(=O)OC (configuration not stated),n,n,n,n,n,x,x,x,x,x
O=C(NCCN1CCOCC1)C1CCC(CNS(=O)(=O)c2ccc(Cl)cc2)CC1 (configuration not stated),n,n,n,n,60,n,n,n,n,n
CN(C)S(=O)(=O)c1ccc(N2CCCC2)c(C(=O)NCC2CCCO2)c1 (configuration not stated),n,n,n,n,n,x,x,x,x,x
Cc1ccccc1NC(=O)c1cnc2ccccn2c1=O,n,n,57.5,n,74.5,55.0,61.0,51.8,75.3,n
CCOC(=O)C(/C(N)=N/C(=O)Nc1ccccc1)=C(\C)O,n,n,64,n,n,n,57,88,80,n
COc1cccc(-c2cc(C(=O)N3CCN(c4ccc(F)cc4)CC3)no2)c1,n,n,n,n,n,x,x,x,x,x
CCOc1ccc(Nc2ccc([N+](=O)[O-])c3nonc23)cc1,65.2,n,71.4,n,n,64.2,59.8,84.5,60.6,65.4
N#Cc1c(NC(=O)c2ccccc2)sc2c1CCC2,n,n,63,n,n,n,n,n,n,n
SMILES,SENP8 block-1,SENP8 block-2,SENP6 block,Platelet DG rel,SENP7 block,SENP8 conf,SENP6 confirm,SENP7 conf,Casp3 select,Luc interf
CC(=O)n1cc(C2CC(=O)OC3=C2CC(=O)C(C)(C)C3)c2ccccc21 (configuration not stated),x,n,x,x,x,x,x,x,x,x
Cc1c(-c2ccc(Br)cc2)nc2ccccn12,87.9,n,95.6,n,89.9,n,88.5,99.6,88.0,88.6
Cc1c(Cl)ccc2sc(NC(=O)c3ccco3)nc12,78,n,67,n,86,n,86,72,54,n
CN=C1S/C(=C\c2ccc(Cl)cc2)C(=O)N1C,n,n,n,n,n,x,x,x,x,x
O=C1/C(=C/c2cccs2)N=C(c2cccs2)N1Nc1ccccc1,n,n,n,n,n,x,x,x,x,x
COc1ccc([C@@H]2CC(=O)c3c(O)cc(O)cc3O2)cc1O,n,n,n,x,n,x,x,x,x,x
Cc1ccc(OCC(=O)NNC(=O)C2CC(=O)N(c3ccc4c(c3)OCCO4)C2)cc1 (configuration not stated),n,n,n,n,n,x,x,x,x,x
COc1cc(/C=N/NC(=O)c2nc(C)cc(C)n2)ccc1O,n,n,n,n,n,x,x,x,x,x
CS(=O)(=O)Cc1ccc(C(=O)Nc2cccc(-c3nc4ccccc4[nH]3)c2)cc1,50,n,79,n,67,59,57,81,62,n
COc1ncccc1-c1nnn(-c2ccccc2)n1,81,n,84,n,87,85,88,98,91,84
CCOc1ccc(/C=C/C(=O)Oc2ccc(OC)cc2)cc1,n,n,n,n,n,x,x,x,x,x
Cc1cc(=O)n2c(nc3ccccc32)[nH]1,n,n,n,n,n,x,x,x,x,x
CSc1ccc(/C=N/NC(=O)c2sccc2C)cc1,92,n,94,n,100,n,61,101,63,n
Cc1c(C#N)c(O)[nH]c(=O)c1N=Nc1ccc(S(N)(=O)=O)cc1,n,n,51,n,n,n,n,71,75,52
O=S1(=O)CCN(Cc2ccccn2)CC1,n,n,n,n,n,x,x,x,x,x
COc1ccc(N=Cc2c(O)[nH]c3ccccc23)cc1,66,n,n,n,68,n,83,99,76,n
COc1cc(/C=N/O)ccc1OCc1ccccc1Cl,n,n,67,n,50,n,55,79,n,59
CN(N=Nc1ccc([N+](=O)[O-])cc1)c1ccccc1,n,n,60,n,60,n,n,n,n,n
COC(=O)c1ccccc1N/C=C/C(=O)c1ccc(Br)cc1,n,n,66,n,53,n,n,n,n,n
c1ccc2c(c1)ccc1nnnn12,n,n,n,n,n,x,x,x,x,x
c1ccc(-c2nc3c(ccc4ccccc43)[nH]2)nc1,67,n,73,u,76,83,79,95,76,82
O=C(CN(c1ccc(F)cc1)S(=O)(=O)c1ccccc1)NC1CCCCCC1,n,n,n,n,n,x,x,x,x,x
CCC(=O)Oc1ccc(-c2cnc3ccccc3n2)cc1,88.5,n,94.2,n,93.7,n,91.6,100.6,87.7,n
